Consider six molecules from PubChem BioAssay (NCATS).

The target of assay [1] is Lysosomal acid glucosylceramidase (Homo sapiens) (UniProt P04062). The assay can be described thus: Glucocerebrosidase-p2 (AID 348; in the data active = potency below about 10 µM; also: potency is read from the fitted curve at half-maximal effect). Conditions: purified GBA, blue fluorogenic substrate, 40 min. In short, it runs like this:
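Normal human glucocerebrosidase (0.2 nM) with blue fluorogenic substrate (80 uM final) in citrate/phosphate pH 5.9 with 10mM sodium taurocholate, 0.01% tween-20; 40 min RT, NaOH/glycine stop; fluorescence Ex 365/Em 440; AC50 from a titration from 0.6 nM upwards.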

Assay [2] can be described thus: AP1 Signaling Pathway (AID 357).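 Also: ME-180 reporter cells stimulated with EGF at its EC50 level; % is scaled to controls: 0 for no effect and ±100 for the full control effect.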 Conditions: ME-180 AP-1-bla reporter, EGF-induced, beta-lactamase ratio, 5 h; at 7.69 µM (top of the series) unless noted. In short, it runs like this:
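A ratiometric CCF4 readout (405 nm excitation; 460 and 530 nm emission) quantified AP-1-driven beta-lactamase in ME-180 cells after 5 h with compound and EC50 EGF; AC50 values were derived for activators and inhibitors.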

For assay [3], the target named is Cytochrome P450 1A2 (Homo sapiens) (UniProt P05177). In words: p450-cyp1a2 (AID 410; calls by dose curve; also: potency is read from the fitted curve at half-maximal effect;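 as to activity change, negative = inhibition: -100% = full effect of reference inhibitor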). Conditions: recombinant CYP1A2, luciferin-ME demethylation, luminescence; series mostly up to 57 µM. In short, it runs like this: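 Luminescent demethylation readout: Luciferin-ME (100uM, equal to Km) turned over by 20nM CYP1A2 for 60 min at room temperature after NADPH regeneration addition, following 10 min compound preincubation. Normalization used 57 uM furafylline as full inhibition.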

Assay [4] can be described thus: Stat Signaling Pathway (AID 446).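 Also: ME-180 cervical cancer cells given 40 pM IL-6 alongside compound; SIE-controlled beta-lactamase reporter measured as 460/530 nm FRET emission ratio; % is scaled to controls: 0 for no effect and ±100 for the full control effect.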 Conditions: ME-180 SIE beta-lactamase reporter, IL-6 stimulated, 5 h; at 7.69 µM (top of the series) unless noted. In short, it runs like this: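 Compound effects on IL-6-induced STAT reporter activity were measured in ME-180 cells. After overnight culture, cells were co-treated with 40 pM IL-6 for 5 hrs before beta-lactamase substrate loading at room temperature.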

Assay [5] concerns the target Glucocorticoid receptor (Homo sapiens) (UniProt P04150). In words: GR-GFP Redistribution (AID 450;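 active = compounds whose dose series gives a full or clear partial fitted curve of increased nuclear translocation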; also: potency is read from the fitted curve at half-maximal effect). Conditions: U2OS GR-GFP nuclear translocation, laser cytometry, 2 h.
For assay [6] the target is unchanged. The assay can be described thus: GR-EFC Redistribution (AID 451; calls by dose curve; also: potency is read from the fitted curve at half-maximal effect). Conditions: CHO-K1 GR-EFC translocation, beta-gal luminescence, 2 h. In short, it runs like this:
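Translocation of GR-ED fusion to nuclear EA restores b-gal, read by luminescence after 1 h room-temperature detection. Engineered CHO-K1 biosensor cells, 1,000/well, exposed 2 h at 37 C to titrations up to 46 uM final.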

The target in assay [7] is Mitogen-activated protein kinase 10 (Mus musculus) (UniProt Q61831). The assay can be described thus: JNK3 AlphaScreen Assay (AID 530).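 Also: kinase came from lysate of stimulated human HepG2 cells; signal reports phosphorylation of biotinylated GST-cJun 1-79 at Ser73 with 10 µM ATP; % is scaled to controls: 0 for no effect and ±100 for the full control effect.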 Conditions: JNK3 lysate, c-Jun phosphorylation; series mostly up to 57.1 µM. In short, it runs like this:
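qHTS titrations with 15 min compound pre-incubation before adding ATP (10 uM final). Read-out: AlphaScreen of Ser73-phosphorylated biotin-GST-cJun using HepG2 lysate JNK3 activated by IL-1β and TNFα.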

Assay [8] deals with 3',5'-cyclic-AMP phosphodiesterase 4B (Homo sapiens) (UniProt Q07343). The assay can be described thus: qHTS Assay for Inhibitors of PDE-IV (AID 607; active = well fitted activation curve with a large enough effect in the main read-out, with a control signal flat, not every such curve was filed as active; also: % of control where 0% means no effect). Conditions: HEK293 ACTOne CNG channel cells, membrane potential fluorescence; series mostly up to 22.9 µM. In short, it runs like this:
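ACTOne HEK293 cells carry a modified cAMP-gated CNG channel and express endogenous PDE4; plated 1000 cells/well, compounds up to 22.9 uM final. Membrane-potential dye fluorescence (ex 535/em 590) was read; parental cells received 10 uM forskolin + 100 uM RO 20-1724.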
A general note: In qHTS, concentration-response curves come from the screen itself.

The target of assay [9] is Cytochrome P450 3A4 (Homo sapiens) (UniProt P08684). The assay can be described thus: qHTS Assay for Inhibitors and Substrates of Cytochrome P450 3A4 (AID 884; active = well fitted curve in the direction sought with a large enough effect; an effect the other way counts as inactive or inconclusive; also: potency is read from the fitted curve at half-maximal effect; nearly all actives have a fitted effect of over 50% in size). Conditions: recombinant CYP3A4, Luciferin-PPXE luminescence; series mostly up to 57.1 µM. In short, it runs like this:
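Luminescent readout of luciferin produced by CYP3A4 (20 nM) dealkylation of Luciferin-PPXE, 25 uM (its KM). NADPH-driven reaction ran 60 min at RT after 10 min compound preincubation; data scaled to 57 uM ketoconazole as 100% inhibition.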

Assay [10] has the same target. The assay can be described thus: qHTS Assay for Activators of Cytochrome P450 3A4 (AID 885; active = well fitted curve in the direction sought with a large enough effect; an effect the other way counts as inactive or inconclusive; also: nearly all actives have a fitted effect of over 65% in size). Conditions: recombinant CYP3A4, Luciferin-PPXE luminescence, 60 min; series mostly up to 57.1 µM. In short, it runs like this: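 CYP3A4 activity: Luciferin-PPXE O-dealkylation, 25uM substrate, 200mM KPO4, RT throughout. Read-out is luciferase luminescence; higher values reflect activation.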

Assay [11] in a line: Confirmation and Secondary Assay for Modulators of Hemoglobin Beta Chain Splicing at IVS2 654 locus (AID 910; active = well fitted curve in the direction sought with a large enough effect; an effect the other way counts as inactive or inconclusive;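 also: HeLa cells stably carrying EGFP split by mutant beta-globin IVS2-654 intron; per-well total GFP intensity by laser scanning cytometry after 2-day treatment; % of control where 0% means no effect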). Conditions: HeLa EGFP-654 splicing reporter, GFP fluorescence, 48 h; series mostly up to 38.3 µM. In short, it runs like this:
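Readout: per-well total peak green fluorescence (488 nm ex, 500–520 nm em) from objects 5–250 µm, reflecting correct splicing of an EGFP-654 reporter. Compounds were applied for 2 days at 37 °C to overnight-plated HeLa EGFP-654 cells; controls were DMSO and 500 nM IVS2-654 PNA.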

The nature of assay [12]: qHTS Assay for Identification of Small Molecule Agonists for Hypoxia Response Element Signaling Pathway (AID 914; active = well fitted activation curve with a large enough effect in the signal ratio, with a control signal flat, not every such curve was filed as active; the % refers to the signal ratio; also: potency is read from the fitted curve at half-maximal effect; as to activation: % of control where 0% means no effect). Conditions: ME-180 (cervical carcinoma) HRE-bla reporter, beta-lactamase ratio, CoCl2, 17 h; activation: stronger effect = higher value. In short, it runs like this:
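Compounds in a titration series were added to ME-180 reporter cells alongside an EC50 level of CoCl2. After 17 hours, beta-lactamase activity was read as the 460nm/530nm emission ratio of CCF4, giving AC50 values.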

Assay [13] is described as follows: Confirmation and Secondary Assay for Modulators of Hemoglobin Beta Chain Splicing at IVS2 705 locus (AID 930; active = well fitted curve in the direction sought with a large enough effect; an effect the other way counts as inactive or inconclusive;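 also: HeLa cells stably expressing the EGFP-705 splicing reporter; GFP fluorescence per well restored by corrected splicing of the IVS2-705 intron in EGFP; % of control where 0% means no effect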). Conditions: HeLa EGFP-705 splicing reporter, GFP fluorescence, 48 h; series mostly up to 38.3 µM. In short, it runs like this:
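Assay measures total GFP intensity per well in HeLa EGFP-705 cells after 2 days with compound; mis-splicing normally truncates EGFP, so fluorescence indicates corrected splicing.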

A short description of assay [14]: qHTS Assay for Lipid Storage Modulators (AID 1519; calls by dose curve). Conditions: Drosophila S3 cells, BODIPY lipid droplet/cell ratio, laser cytometry, cells loaded with oleic acid; for activity change, negative = inhibition: at 57.5 µM (top of the series). In short, it runs like this:
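Cells seeded at 5,000 per well were treated with compounds over a concentration series and loaded with oleic acid (400 uM, as added). Lipid droplet fluorescence (488 nm excitation, 500-530 nm channel) was read by laser-scanning cytometry and normalized to 20 uM Triacsin C.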

The target in assay [15] is Ubiquitin carboxyl-terminal hydrolase 1 (Homo sapiens) (UniProt O94782). The assay can be described thus: Inhibitors of USP1/UAF1: Pilot qHTS (AID 504865; active = well fitted curve in the direction sought with a large enough effect; an effect the other way counts as inactive or inconclusive;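 also: rhodamine fluorescence freed from ubiquitin-rhodamine substrate followed over time; top concentration of the series differs between compounds; % is scaled to controls: 0 for no effect and ±100 for the full control effect; nearly all actives have a fitted effect of over 35% in size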). Conditions: purified USP1/UAF1, Ub-rhodamine cleavage fluorescence; series mostly up to 54.9 µM. In short, it runs like this: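 1nM USP1/UAF1 + cpd, 15 min RT; start w/ Ub-Rho 150nM final; kinetic FL 480/540 nm, 6 reads q60 s. Buffer 50mM HEPES pH 7.8, 0.5mM EDTA, 1mM TCEP, 0.01% Tween-20, 0.1 mg/ml BSA.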

Assay [16] is described as follows: NFAT Signaling Pathway (AID 444).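 Also: carbachol stimulus at about its EC50 of 1 µM final; % is scaled to controls: 0 for no effect and ±100 for the full control effect.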 Conditions: Jurkat NFAT-bla M1, carbachol, beta-lactamase ratio, 5 h; at 7.69 µM (top of the series) unless noted. In short, it runs like this: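 Read-out: CCF4 FRET ratio (460 nm/530 nm) after 1 h RT dye loading, used for %activity and AC50 from titration series. Cells: Jurkat NFAT-β-lactamase/M1 line, treated with compound plus 1 uM carbachol for 5 h, 37 °C.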

Setting [17] is: measured here: cell count channel max response.
The mark [18] stands for this setting: measured here: lipid channel max response.

Records with an inconclusive call do not appear. Active and inactive are the calls of the source. Unless noted, calls follow the shape of the dose curve; as a rule, active = well fitted curve in either direction with a large enough effect (not every such curve was filed as active); inconclusive = small, poorly fitted or top-dose-only effect, or another doubt; inactive = flat fitted curve, though single readings scatter.

Sequence of Cytochrome P450 3A4 (Homo sapiens) (P08684 whole entry, looked up): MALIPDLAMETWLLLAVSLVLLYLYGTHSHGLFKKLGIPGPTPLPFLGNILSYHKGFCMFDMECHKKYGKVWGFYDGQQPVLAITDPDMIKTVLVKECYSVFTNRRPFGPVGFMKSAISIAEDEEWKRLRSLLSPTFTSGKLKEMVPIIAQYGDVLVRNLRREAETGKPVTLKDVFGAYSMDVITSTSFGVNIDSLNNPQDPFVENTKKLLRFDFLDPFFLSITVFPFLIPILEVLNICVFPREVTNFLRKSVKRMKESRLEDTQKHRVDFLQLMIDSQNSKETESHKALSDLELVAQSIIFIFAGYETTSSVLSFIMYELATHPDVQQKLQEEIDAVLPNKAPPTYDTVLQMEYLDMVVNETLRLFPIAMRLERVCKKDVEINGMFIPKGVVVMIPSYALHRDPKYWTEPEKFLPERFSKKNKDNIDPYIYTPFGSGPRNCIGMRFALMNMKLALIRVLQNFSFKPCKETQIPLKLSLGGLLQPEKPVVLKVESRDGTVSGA
Sequence of 3',5'-cyclic-AMP phosphodiesterase 4B (Homo sapiens) (Q07343 whole entry, looked up): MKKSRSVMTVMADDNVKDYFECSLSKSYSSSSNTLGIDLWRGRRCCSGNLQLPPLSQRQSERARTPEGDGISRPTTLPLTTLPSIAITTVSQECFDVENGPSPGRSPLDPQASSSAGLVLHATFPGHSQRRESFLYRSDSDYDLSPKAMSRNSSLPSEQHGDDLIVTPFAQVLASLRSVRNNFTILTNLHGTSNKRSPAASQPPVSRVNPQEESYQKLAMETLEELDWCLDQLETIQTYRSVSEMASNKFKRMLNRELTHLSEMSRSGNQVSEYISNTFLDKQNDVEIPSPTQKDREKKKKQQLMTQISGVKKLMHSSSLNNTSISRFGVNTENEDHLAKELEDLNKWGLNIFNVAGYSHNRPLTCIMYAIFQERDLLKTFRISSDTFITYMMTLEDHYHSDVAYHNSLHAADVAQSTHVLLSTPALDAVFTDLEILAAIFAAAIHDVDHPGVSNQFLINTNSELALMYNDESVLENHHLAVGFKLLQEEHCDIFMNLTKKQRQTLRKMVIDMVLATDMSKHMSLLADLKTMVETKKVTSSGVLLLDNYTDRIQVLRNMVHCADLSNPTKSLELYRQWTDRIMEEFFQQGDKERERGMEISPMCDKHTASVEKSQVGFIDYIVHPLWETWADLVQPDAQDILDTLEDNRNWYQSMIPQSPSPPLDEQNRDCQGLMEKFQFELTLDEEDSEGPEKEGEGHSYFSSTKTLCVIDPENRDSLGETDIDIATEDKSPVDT
Sequence of Glucocorticoid receptor (Homo sapiens) (P04150 whole entry, looked up): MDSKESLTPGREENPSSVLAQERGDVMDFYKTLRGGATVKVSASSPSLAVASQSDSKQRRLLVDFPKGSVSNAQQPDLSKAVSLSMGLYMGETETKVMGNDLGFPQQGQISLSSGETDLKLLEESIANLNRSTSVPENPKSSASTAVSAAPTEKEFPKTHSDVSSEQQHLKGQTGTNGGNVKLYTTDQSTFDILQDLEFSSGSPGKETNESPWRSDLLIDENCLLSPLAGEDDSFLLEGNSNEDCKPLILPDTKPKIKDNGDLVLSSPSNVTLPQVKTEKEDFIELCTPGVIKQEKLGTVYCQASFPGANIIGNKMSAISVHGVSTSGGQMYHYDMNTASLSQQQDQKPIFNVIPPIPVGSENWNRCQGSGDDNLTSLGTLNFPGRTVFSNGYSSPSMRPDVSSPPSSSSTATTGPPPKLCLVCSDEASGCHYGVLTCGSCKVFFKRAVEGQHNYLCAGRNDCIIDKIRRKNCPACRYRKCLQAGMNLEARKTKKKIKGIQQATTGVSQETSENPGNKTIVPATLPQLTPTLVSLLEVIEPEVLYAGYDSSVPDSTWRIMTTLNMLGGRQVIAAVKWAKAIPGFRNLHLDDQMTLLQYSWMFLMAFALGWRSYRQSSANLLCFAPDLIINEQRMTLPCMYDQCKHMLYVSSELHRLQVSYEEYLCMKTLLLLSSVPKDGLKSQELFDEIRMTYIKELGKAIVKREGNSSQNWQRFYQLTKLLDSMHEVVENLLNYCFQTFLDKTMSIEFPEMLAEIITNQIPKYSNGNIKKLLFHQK
Sequence of Lysosomal acid glucosylceramidase (Homo sapiens) (P04062 whole entry, looked up): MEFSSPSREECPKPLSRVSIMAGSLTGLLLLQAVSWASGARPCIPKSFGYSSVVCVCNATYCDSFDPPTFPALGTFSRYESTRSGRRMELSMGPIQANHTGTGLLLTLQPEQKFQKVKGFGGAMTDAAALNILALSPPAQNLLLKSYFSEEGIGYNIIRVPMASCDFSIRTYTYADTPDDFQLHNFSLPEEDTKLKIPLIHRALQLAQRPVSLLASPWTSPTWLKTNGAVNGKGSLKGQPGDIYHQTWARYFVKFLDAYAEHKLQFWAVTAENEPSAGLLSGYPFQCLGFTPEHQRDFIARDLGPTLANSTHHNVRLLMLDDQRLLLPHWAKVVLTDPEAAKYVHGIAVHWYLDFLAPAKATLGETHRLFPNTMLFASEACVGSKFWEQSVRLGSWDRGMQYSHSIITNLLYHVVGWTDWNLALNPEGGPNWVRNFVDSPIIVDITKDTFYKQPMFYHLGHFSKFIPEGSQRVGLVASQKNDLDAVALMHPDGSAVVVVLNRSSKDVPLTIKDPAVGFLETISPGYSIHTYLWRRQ
Sequence of Cytochrome P450 1A2 (Homo sapiens) (P05177 whole entry, looked up): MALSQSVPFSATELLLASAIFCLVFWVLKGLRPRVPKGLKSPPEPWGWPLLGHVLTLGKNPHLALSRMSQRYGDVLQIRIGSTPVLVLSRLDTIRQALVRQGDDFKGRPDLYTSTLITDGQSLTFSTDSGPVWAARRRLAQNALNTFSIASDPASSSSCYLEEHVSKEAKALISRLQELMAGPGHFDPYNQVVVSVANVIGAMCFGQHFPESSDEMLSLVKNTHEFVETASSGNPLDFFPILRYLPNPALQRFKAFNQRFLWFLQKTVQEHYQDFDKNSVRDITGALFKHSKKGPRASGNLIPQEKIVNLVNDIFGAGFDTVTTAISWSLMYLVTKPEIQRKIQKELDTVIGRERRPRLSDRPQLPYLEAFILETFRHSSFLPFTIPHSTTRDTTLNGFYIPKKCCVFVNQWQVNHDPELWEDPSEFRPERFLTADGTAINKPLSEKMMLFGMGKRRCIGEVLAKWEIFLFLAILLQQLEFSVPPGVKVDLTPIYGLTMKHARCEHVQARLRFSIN
Sequence of Ubiquitin carboxyl-terminal hydrolase 1 (Homo sapiens) (O94782 whole entry, looked up): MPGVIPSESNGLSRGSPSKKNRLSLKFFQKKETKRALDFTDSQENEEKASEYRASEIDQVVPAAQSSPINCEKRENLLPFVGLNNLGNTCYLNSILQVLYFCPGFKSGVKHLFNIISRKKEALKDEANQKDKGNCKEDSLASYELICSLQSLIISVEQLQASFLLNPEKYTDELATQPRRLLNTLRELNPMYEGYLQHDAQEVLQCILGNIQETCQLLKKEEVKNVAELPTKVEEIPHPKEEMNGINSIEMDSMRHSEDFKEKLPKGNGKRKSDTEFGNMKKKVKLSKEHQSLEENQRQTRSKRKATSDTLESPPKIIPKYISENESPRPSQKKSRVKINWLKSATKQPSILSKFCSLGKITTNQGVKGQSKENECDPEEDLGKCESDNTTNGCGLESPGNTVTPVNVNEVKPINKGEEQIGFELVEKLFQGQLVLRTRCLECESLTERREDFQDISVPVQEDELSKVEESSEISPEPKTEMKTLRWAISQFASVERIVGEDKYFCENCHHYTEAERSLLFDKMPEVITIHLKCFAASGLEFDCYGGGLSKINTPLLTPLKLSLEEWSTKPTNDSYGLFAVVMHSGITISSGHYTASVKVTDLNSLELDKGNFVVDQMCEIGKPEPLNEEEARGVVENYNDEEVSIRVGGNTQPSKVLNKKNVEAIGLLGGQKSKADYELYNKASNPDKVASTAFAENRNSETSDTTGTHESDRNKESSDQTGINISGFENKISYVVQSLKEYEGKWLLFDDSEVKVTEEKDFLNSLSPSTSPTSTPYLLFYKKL

With `Cc1ccccc1-c1cncnc1NCCN1CCOCC1`, the Potency is > 11.4 µM (inactive) in assay [1]; 15.8 µM (active) in assay [3]; > 46 µM (inactive) in assay [5]; > 46 µM (inactive) in assay [6]; 1.58 µM (active) in assay [9]; 3.16 µM (active) in assay [12]. Also, the activity change, negative = inhibition in [2] is 24.4% (inactive); in [14] it was 4.31% (inactive). The activity, negative = inhibition in [4] was 7.48% (inactive). The Potency result in assay [7], in assay [8], in assay [10], in assay [11] and in assay [15] was “inactive” throughout. The molecule was classed as inactive in [13]. Further, the max response in [14] (setting [17]) is 0.273%; in assay [14] (setting [18]), 3.28%.
As to `O=C(c1cnccn1)N1CCC2(CCCN(c3cccc(-c4ccccc4)c3)C2)CC1`, the Potency in assay [1] was > 11.4 µM (inactive); in assay [3], 20 µM (active); in assay [6], > 46 µM (inactive); in assay [9] it was 2 µM (active). Moreover, the activity change, negative = inhibition in assay [2] was -16.1% (inactive); in assay [16], 5.03% (inactive); in assay [14] it was -1.76% (inactive). Further, in assay [4], the activity, negative = inhibition was -8.34% (inactive). In addition, the Potency result in assay [7] and in [10] was “inactive” each time. In addition, the max response in assay [14] (setting [17]) turned out to be 20.5%; in [14] (setting [18]), 18.4%.
For the molecule `CN(C)C(=O)c1ccc(-c2ccc3ncnc(NCc4cccnc4)c3c2)cc1`, the Potency in assay [1] is > 11.4 µM (inactive); in assay [5], > 46 µM (inactive); in [6], > 46 µM (inactive). Besides, the activity change, negative = inhibition in [2] was -3.5% (inactive); in assay [16], 14% (inactive); in assay [14] it was 8.52% (inactive). For the same molecule, the activity, negative = inhibition in [4] is -1.99% (inactive). Besides, the Potency entry in [7], in [8] and in assay [15] was “inactive” each time. Moreover, the molecule was classed as inactive in assay [13]. Further, the max response worked out at 9.7% in assay [14] (setting [17]) and 16.7% in assay [14] (setting [18]).
Regarding `O=c1cnc2cnc(N3CCOCC3)nc2n1C[C@H]1CCCO1`, the Potency was > 11.4 µM (inactive) in [1], 10 µM (active) in assay [3], > 9.22 µM (inactive) in [5] and > 46 µM (inactive) in [6]. Also, the activity change, negative = inhibition is 2.78% (inactive) in assay [2] and 5.43% (inactive) in assay [14]. Also, the activity, negative = inhibition in assay [4] is -3.88% (inactive). Moreover, the Potency result in assay [7], in assay [8] and in assay [10] was “inactive” in each case. In addition, the activation in [12] was 9.58% (inactive). For the same molecule, the figures for the max response in assay [14] (setting [17]) and in assay [14] (setting [18]) were 13.3% and 22.5%, respectively.
With `CN1CC[C@@]2(CCCN(C(=O)c3cccn3C)C2)C1`, the values for the Potency in assay [1] and in assay [6] were > 11.4 µM (inactive) and > 46 µM (inactive), respectively. Besides, the activity change, negative = inhibition in [2] is 0.737% (inactive); in assay [16], 9.28% (inactive); in assay [14], 2.7% (inactive). In addition, the Potency result in [3], in assay [7], in assay [8] and in [10] was “inactive” each time. Besides, in assay [4], the activity, negative = inhibition was -1.28% (inactive). The max response in [14] (setting [17]) was -0.284%; in [14] (setting [18]), 4.15%.
In the case of `Cc1cnc(CNc2ccnc(-c3ccc(N(C)C)cc3)n2)cn1`, the Potency was > 11.4 µM (inactive) in assay [1], 2.51 µM (active) in assay [3], > 46 µM (inactive) in assay [5] and > 46 µM (inactive) in [6]. In addition, the activity change, negative = inhibition in [2] was 8.41% (inactive); in assay [16] it was -1.95% (inactive); in [14], 8.28% (inactive). Further, the Potency entry in [7], in assay [8] and in [10] was “inactive” in each case. In addition, in assay [13], the outcome was inactive. Also, the max response in assay [14] (setting [17]) is -9.25%; in [14] (setting [18]), 1.54%.
